Results on five compounds are retold here after PubChem BioAssay.

Calls of active or inactive are those of the source.

For assay [1], the target named is Albumin (Bos taurus) (UniProt P02769). The assay can be described thus: compounds binding labelled BSA control protein – biochemical, small-molecule microarray, Alexa647 label, 635/667 nm fluorescence, artefact control for SMM control protein annotation, profiling panel (AID 1118).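 Further: score merges 667 nm emission intensity and signal-to-noise per printed compound spot.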 The following applies: BSA-A647 binding, fluorescence 635 nm, higher = more signal.

Assay [2] can be described thus: probe aXIP binding to arrayed compounds – biochemical, NeuroSMM set, 635/667 nm fluorescence, primary screen (AID 1119).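 Further: probe is the protein aXip251-270 applied at 1 µg/mL to compound-printed slides; binding of probe to printed compounds measured as 667 nm fluorescence plus signal to noise.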 Conditions: small-molecule microarray, higher = more signal, called active from +8 up or from −8 down.
Assay [3] is described as follows: probe aNOTCH3 binding on compound microarray – biochemical, small-molecule microarray, 635/667 nm fluorescence, primary screen (AID 1120).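 Further: probe is a biotin-tagged antibody raised against NOTCH3 rather than NOTCH3 protein; score merges spot fluorescence near 667 nm with spot signal to noise.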 The following applies: higher = more signal.
Assay [4] in a line: probe aNOTCH2 binding on compound microarray – biochemical, small-molecule microarray, 635/667 nm fluorescence, primary screen (AID 1121).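 Further: score merges feature fluorescence read at 667 nm with its signal to noise.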 The following applies: higher = more signal.
The target in assay [5] is Carbonic anhydrase 2 (Homo sapiens) (UniProt P00918). The assay can be described thus: compounds binding carbonic anhydrase 2 – biochemical, small-molecule microarray, Alexa647-labelled CAII, profiling panel (AID 1122). Conditions: CAII-A647 binding fluorescence, higher = more signal.
Assay [6] in a line: COS7 lysate on small-molecule microarray, probe aHis, 635 nm (AID 1123).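 Further: z-score combines 667nm fluorescence intensity with signal-to-noise per printed compound spot.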 The following applies: COS7 cell lysate, fluorescence, higher = more signal.
Assay [7] is described as follows: probe aLAP1 signal on lysate-treated microarray – cell lysate, small-molecule microarray, COS7 lysate, primary screen (AID 1124).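 Further: lysate comes from COS7 cells expressing LAP1 and is applied at 0.3 µg/mL; score merges spot fluorescence near 667 nm with signal-to-noise over triplicate slides.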 Conditions: probe aLAP1, fluorescence, higher = more signal.
The subject of assay [8] is Sam68 (KHDRBS1). The assay can be described thus: compounds binding KHDRBS1 protein – biochemical, small-molecule microarray, 635 nm fluorescence, primary screen (AID 1125).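 Further: score merges 667 nm channel intensity with signal to noise over triplicate slides.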 Conditions: higher = more signal.
Assay [9] concerns Chordin-like protein 2 (CHRDL2). The assay can be described thus: compounds binding chordin-like 2 – biochemical, small-molecule microarray, 635 nm fluorescence, primary screen (AID 1126).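 Further: printed compound slides probed with Chrdl2 protein at 4 µg/mL for 1 h at 4 C; score merges 667 nm emission intensity with signal to noise over three replicate slides.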 Conditions: fluorescence 635 nm, higher = more signal.
For assay [10], the target named is Concanavalin-A (Canavalia ensiformis) (UniProt P02866). The assay can be described thus: compounds binding concanavalin A lectin – biochemical, small-molecule microarray, Alexa647 label, 635 nm, artefact control for SMM control protein annotation, primary screen (AID 1127).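 Further: z combines 667 nm emission intensity with signal-to-noise across three replicate slides.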 Conditions: ConA-A647 binding fluorescence, higher = more signal.
A short description of assay [11]: compounds binding Alexa647 anti-His antibody – biochemical, small-molecule microarray, 635 nm fluorescence, artefact control for SMM control protein annotation, primary screen (AID 1128).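 Further: score merges feature fluorescence with signal-to-noise for each printed compound spot.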 The following applies: higher = more signal.
Assay [12] has as its system Human papillomavirus type 1a E7 protein (residues 1-88). The assay can be described thus: HPV1a E7 small-molecule binders, primary screen, biochemical, small-molecule microarray, residues 1-88, 635 nm (AID 1129). Conditions: small-molecule microarray binding, fluorescence 635 nm; higher = more signal.
Assay [13] has as its target Focal adhesion kinase 1 (Homo sapiens) (UniProt Q05397). The assay can be described thus: PTK2 protein binding on printed compound slides – biochemical, small-molecule microarray, 635/667 nm fluorescence, BSA, DTT, primary screen (AID 1130).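 Further: composite of spot emission at 667 nm and signal to noise over triplicate slides.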 Conditions: 635 nm fluorescence, higher = more signal.
The test system of assay [14] is Fibrinogen (Alexa647-labelled). The assay can be described thus: Alexa647-fibrinogen binding to printed small molecules – biochemical, small-molecule microarray, 635/667 nm fluorescence, artefact control for SMM control-protein annotation, profiling panel (AID 1131).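 Further: z-score merges 667 nm fluorescence with per-spot signal-to-noise over triplicate slides.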 Conditions: fibrinogen-A647 binding fluorescence, higher = more signal.
In assay [15] the target is Follistatin (Homo sapiens) (UniProt P19883). The assay can be described thus: FST protein binding to printed compounds – biochemical, small-molecule microarray, 635/667 nm fluorescence, primary screen (AID 1132). Conditions: 635 nm fluorescence, higher = more signal.
Assay [16] has as its target Fibroblast growth factor 2 (Homo sapiens) (UniProt P09038). The assay can be described thus: basic fibroblast growth factor binding to printed compounds – biochemical, small-molecule microarray, 635/667 nm fluorescence, primary screen (AID 1133). The following applies: FGF2, fluorescence 635/667, higher = more signal.
Assay [17] is described as follows: JC-1 mitochondrial potential readout, lung cancer cells – cell-based, A549, JC-1 fluorescence, basal, 24 h, 100 nL, profiling panel (AID 1138).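 Further: A549 lung adenocarcinoma cells under basal conditions with no added stimulus; test concentration not given here.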 Conditions: higher = more signal.
The test system of assay [18] is Lefty1. The assay can be described thus: Lefty1 protein binding to printed compounds – biochemical, small-molecule microarray, 635/667 nm fluorescence, primary screen (AID 1139). Conditions: fluorescence 635/667, higher = more signal.
The subject of assay [19] is wheat germ agglutinin (Triticum aestivum), Alexa647-labelled. The assay can be described thus: Alexa647-WGA lectin binding to printed small molecules – biochemical, small-molecule microarray, 635/667 nm fluorescence, artefact control for SMM control-protein annotation, profiling panel (AID 1140).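 Further: score merges 667 nm feature emission with signal to noise over triplicate slides.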 Conditions: WGA-A647 binding, 635 nm fluorescence, higher = more signal.
Assay [20] addresses Luciferin 4-monooxygenase (Photinus pyralis) (UniProt P08659). The assay can be described thus: inhibition of purified Photinus pyralis luciferase – biochemical, luminescence, purified enzyme, 2006 set, primary screen (AID 1141).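 Further: cell-free assay with purified firefly luciferase at 100 ng per well in PBS; test concentration not given here.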 Conditions: purified firefly luciferase, SteadyGlo luminescence, 30 min; higher = more signal, called active from +8 up or from −8 down.

Sequence of Luciferin 4-monooxygenase (Photinus pyralis) (P08659 whole entry, looked up): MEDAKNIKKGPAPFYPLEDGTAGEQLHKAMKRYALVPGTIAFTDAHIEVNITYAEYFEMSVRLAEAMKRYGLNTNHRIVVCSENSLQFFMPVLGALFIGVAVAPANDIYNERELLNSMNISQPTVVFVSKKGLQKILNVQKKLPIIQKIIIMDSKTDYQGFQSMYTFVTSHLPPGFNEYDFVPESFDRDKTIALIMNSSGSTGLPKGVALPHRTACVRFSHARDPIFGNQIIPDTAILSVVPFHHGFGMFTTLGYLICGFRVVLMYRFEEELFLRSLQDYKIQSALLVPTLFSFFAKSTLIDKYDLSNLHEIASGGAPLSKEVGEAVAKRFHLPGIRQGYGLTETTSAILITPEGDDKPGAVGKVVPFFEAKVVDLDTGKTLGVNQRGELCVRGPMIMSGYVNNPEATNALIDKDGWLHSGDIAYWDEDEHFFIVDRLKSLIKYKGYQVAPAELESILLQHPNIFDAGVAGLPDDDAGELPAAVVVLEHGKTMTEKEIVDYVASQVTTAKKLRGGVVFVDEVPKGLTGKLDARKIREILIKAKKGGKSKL
Sequence of Follistatin (Homo sapiens) (P19883 whole entry, looked up): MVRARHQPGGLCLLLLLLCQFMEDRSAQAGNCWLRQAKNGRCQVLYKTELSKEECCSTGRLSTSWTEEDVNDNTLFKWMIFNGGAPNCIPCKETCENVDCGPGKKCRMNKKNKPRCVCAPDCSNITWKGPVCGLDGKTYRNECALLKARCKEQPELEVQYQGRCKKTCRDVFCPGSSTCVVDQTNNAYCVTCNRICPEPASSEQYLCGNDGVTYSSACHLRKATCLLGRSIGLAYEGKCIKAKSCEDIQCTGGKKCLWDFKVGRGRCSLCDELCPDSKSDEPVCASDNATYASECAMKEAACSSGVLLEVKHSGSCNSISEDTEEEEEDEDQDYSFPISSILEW
Sequence of Albumin (Bos taurus) (P02769 whole entry, looked up): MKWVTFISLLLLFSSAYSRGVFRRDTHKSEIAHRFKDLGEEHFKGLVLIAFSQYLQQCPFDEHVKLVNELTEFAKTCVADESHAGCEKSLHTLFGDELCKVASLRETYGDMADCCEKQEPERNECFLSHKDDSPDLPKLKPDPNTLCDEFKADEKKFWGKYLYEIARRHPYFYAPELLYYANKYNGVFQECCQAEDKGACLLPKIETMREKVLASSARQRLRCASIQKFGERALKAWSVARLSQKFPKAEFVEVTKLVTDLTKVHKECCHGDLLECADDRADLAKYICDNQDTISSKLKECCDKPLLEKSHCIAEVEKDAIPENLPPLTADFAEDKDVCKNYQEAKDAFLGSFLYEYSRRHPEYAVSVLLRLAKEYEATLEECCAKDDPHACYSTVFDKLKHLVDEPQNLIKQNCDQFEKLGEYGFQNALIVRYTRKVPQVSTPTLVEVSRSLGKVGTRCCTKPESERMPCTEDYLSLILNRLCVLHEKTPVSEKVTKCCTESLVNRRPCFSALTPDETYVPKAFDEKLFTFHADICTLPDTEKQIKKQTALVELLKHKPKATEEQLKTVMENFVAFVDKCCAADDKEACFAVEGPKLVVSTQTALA
Sequence of Focal adhesion kinase 1 (Homo sapiens) (Q05397 whole entry, looked up): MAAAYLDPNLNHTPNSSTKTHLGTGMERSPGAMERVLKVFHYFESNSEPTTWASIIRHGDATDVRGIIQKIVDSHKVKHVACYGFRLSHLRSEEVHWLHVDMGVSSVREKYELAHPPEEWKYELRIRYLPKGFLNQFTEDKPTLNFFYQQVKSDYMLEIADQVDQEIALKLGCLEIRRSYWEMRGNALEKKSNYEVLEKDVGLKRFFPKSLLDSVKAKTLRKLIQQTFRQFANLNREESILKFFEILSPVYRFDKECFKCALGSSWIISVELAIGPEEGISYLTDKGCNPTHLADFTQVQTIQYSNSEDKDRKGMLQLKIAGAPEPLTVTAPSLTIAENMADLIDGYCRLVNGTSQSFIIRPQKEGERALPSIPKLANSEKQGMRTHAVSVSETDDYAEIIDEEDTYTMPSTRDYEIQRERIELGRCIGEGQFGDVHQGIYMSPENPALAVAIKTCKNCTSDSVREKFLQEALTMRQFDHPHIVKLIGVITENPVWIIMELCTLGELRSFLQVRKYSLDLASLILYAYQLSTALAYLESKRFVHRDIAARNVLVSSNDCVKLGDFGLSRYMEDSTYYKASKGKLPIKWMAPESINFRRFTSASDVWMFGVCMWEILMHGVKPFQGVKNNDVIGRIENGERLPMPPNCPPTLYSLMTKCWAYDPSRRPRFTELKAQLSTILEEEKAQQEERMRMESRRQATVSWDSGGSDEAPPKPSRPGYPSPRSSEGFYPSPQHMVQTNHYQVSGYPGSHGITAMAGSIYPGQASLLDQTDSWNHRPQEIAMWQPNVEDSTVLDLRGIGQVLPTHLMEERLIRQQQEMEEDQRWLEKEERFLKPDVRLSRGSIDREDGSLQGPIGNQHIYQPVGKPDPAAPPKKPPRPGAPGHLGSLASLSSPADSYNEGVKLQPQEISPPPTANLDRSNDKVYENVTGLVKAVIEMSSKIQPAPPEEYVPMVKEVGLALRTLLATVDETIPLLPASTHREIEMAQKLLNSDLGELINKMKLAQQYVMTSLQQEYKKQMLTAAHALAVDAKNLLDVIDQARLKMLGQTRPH
Sequence of Fibroblast growth factor 2 (Homo sapiens) (P09038 whole entry, looked up): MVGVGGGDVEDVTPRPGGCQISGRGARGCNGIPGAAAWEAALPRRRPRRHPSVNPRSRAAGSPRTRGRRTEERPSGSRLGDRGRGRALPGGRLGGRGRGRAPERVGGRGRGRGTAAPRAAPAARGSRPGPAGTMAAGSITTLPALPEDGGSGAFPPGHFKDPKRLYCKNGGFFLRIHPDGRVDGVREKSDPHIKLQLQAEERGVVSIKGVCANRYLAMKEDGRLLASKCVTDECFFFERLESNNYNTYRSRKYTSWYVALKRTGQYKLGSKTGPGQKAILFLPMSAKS
Sequence of Concanavalin-A (Canavalia ensiformis) (P02866 whole entry, looked up): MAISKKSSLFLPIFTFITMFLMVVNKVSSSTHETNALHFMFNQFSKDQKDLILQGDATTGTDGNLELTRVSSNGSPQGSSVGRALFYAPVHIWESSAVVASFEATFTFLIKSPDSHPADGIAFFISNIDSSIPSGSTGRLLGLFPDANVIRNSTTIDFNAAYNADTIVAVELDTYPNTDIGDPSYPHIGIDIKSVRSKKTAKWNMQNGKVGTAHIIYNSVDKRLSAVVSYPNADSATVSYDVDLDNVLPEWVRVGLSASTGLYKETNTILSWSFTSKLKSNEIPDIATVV

Turning to `CN(C)CCCC[C@@H]1NC(=O)[C@H]2C[C@@H](C(=O)O)[C@@H](c3ccc(O)cc3)N2C1=O`, the composite z-score in assay [1] was found to be 0.705; in [3], 1.65; in [4], 0.68; in assay [5] it was 0.946; in assay [6], 4.01; in assay [7], 1.31. Moreover, the composite z-score stood at 1.33 in assay [8]; 1.48 in assay [9]; 1.24 in assay [10]; 3.85 in assay [11]; 1.31 in assay [12]; 1.99 in assay [13]. Also, the composite z-score came out at 1.04 in [14]; 1.52 in assay [15]; 1.83 in assay [16]; 1.63 in assay [18]; 1.65 in assay [19]. For the same compound, the composite Z-score in [2] was 3.89 (inactive). The z-score in assay [17] is -0.447; in assay [20] it was -0.367 (inactive).

For `CCCCCC1=C2CNC(CC(C)C)(C(=O)OC)C=C2C(C)C1=O` (stereo not given), the composite z-score in assay [1] turned out to be 0.624; in assay [3], 0.376; in assay [4], 0.0453; in assay [5], 0.495; in assay [6], 1.9; in assay [7] it was 0.602. The composite z-score in assay [8] is 1.18; in assay [9], -0.861; in [10], 0.232; in assay [11] it was 0.654; in assay [12] it was 1.17; in assay [13] it was 1.61. The composite z-score was 0.955 in [14]; -0.127 in [15]; -0.544 in assay [16]; -0.145 in assay [18]; 0.955 in assay [19]. Further, the composite Z-score in assay [2] was -0.378 (inactive). Also, the figures for the z-score in [17] and in assay [20] were 0.326 and -0.0622 (inactive), respectively.

With `CO[C@H]1O[C@H](CO)[C@@H](OC(=O)Nc2ccccc2-c2ccccc2)[C@H](OC(=O)Nc2ccccc2)[C@H]1OC(=O)Nc1ccccc1`, the composite z-score is 0.167 in assay [1]; 0.199 in [3]; -0.0846 in assay [4]; 0.701 in assay [5]; 2.41 in assay [6]; 0.268 in [7]. The composite z-score stood at 1.3 in assay [8]; 0.697 in assay [9]; 1.15 in assay [10]; 1.38 in assay [11]; 1.29 in assay [12]; 0.508 in assay [13]. Moreover, the composite z-score was 0.991 in assay [14]; 1.3 in assay [15]; 1.86 in assay [16]; 0.719 in assay [18]; 0.679 in assay [19]. Also, the composite Z-score in [2] was -0.295 (inactive). For the same compound, the z-score is -1.06 in assay [17] and -0.849 (inactive) in assay [20].

Take `CC(C)(C)N1CC=CC23O[C@@H]4/C=C\CCCOC(=O)C4[C@H]2C(=O)N(CCCCCO)[C@@H]3C1=O` (stereo not given in full): the composite z-score in assay [1] was -1.58; in [3], -0.349; in [4], -0.126; in [5] it was 0.941; in assay [6], -0.584; in [7] it was 0.566. For the same compound, the composite z-score is -0.484 in assay [8]; -1.46 in [9]; -1.46 in assay [10]; -1.23 in assay [11]; -0.75 in assay [12]; -0.716 in [13]. Further, the composite z-score in [14] is -0.865; in [15], -1.06; in assay [16], -0.594; in assay [18], -1.4; in assay [19], -0.408. The composite Z-score in [2] is 0.794 (inactive). The z-score was -0.137 in assay [17] and 0.215 (inactive) in assay [20].

Turning to `C=CC[C@@]1(C(=O)N(C)C)N=C(c2ccc(OCCCO)cc2)O[C@@H]1c1ccccc1CN=[N+]=[N-]`, the composite z-score in assay [1] is 0.738; in [3], 0.438; in assay [4], 0.0674; in assay [5], 0.397; in assay [6], 2.48; in assay [7] it was 0.71. For the same compound, the composite z-score in [8] was 1.33; in assay [9] it was -0.201; in [10], 1.12; in assay [11] it was 2.69; in [12], 1.22; in assay [13] it was 0.188. The composite z-score worked out at 0.985 in [14]; 1.36 in assay [15]; 1.83 in assay [16]; 0.561 in [18]; 1.12 in [19]. The composite Z-score in [2] was 0.153 (inactive). Further, the z-score in [17] was 3.32; in [20], -0.84 (inactive).
